# Source: PubChem (The Scripps Research Institute Molecular Screening Center)
# The sample as a whole holds a higher share of hits than the screen did.
# TTR transcr act: increases transthyretin transcription; SH-SY5Y TTR promoter Gaussia luciferase, luminescence; 100% = recombinant luciferase protein wells; activation, % at 16.7 µM; 92,000 tested, 1.3% active; AID 1117267;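 active = activation above the mean of all tested compounds plus 3 SD, cut at about 9.5% in these data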;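 also: cells exposed to compounds for one day before reading; 0% = median of all test compound wells on the plate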
# HuH7 TTR inh: HuH7 TTR transcription inhibition, counter-screen. shares compounds with TTR transcr act. HuH7 TTR promoter-Gaussia luciferase reporter, luminescence. inhibition, % at 16.7 µM. 1,100 tested, 4% active. AID 1117279;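 active = average inhibition above the solvent-only control wells' mean plus 3 SD, cut at about 15% in these data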;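 also: 0% = cells with DMSO only and 100% = cells with inhibitor control FD; inhibitors lower well luminescence so higher value means more inhibition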
# TTR act confirm: human TTR transcription activation, confirmation | shares compounds with TTR transcr act | SHSY5Y TTR promoter Gaussia luciferase, luminescence; 100% = purified Lucia enzyme wells, no cells | activation, % at 16.7 µM | 1,100 tested, under 10 active;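 active = mean activation above a set limit taken from the earlier primary screen, cut at about 11% in these data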;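 also: 0% = DMSO-treated cells and 100% = recombinant Lucia luciferase without cells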
# The depositor's hits bear a star.
SMILES,TTR transcr act,others
COc1cc(-c2cc(C(=O)NN3CCN(C)CC3)c3ccccc3n2)cc(OC)c1OC,36*,HuH7 TTR inh=-11;TTR act confirm=3
O=S(=O)(c1ccc(Cl)cc1)N1CN(CC2CCCO2)c2nc3ccccc3nc21 (configuration not stated),3,
CC(O)CCC(=O)NCCNC(=O)CCC(C)O (configuration not stated),-2,
COc1cccc2c(=O)c(C(=O)O)c[nH]c12,-2,
COc1cc(C(=O)Nc2ccc(OCC(=O)N3CCOCC3)cc2C)cc(OC)c1OC,-1,
CCC(C)NC(=O)Cn1c(=O)n(-c2ccc(OC)cc2)c(=O)c2ccc(C(=O)NCc3ccc(C)cc3)cc21 (configuration not stated),1,
Cc1cc(O)c2c(C)c(CC(=O)N3CCN(C(=O)C4COc5ccccc5O4)CC3)c(=O)oc2c1 (configuration not stated),9.8*,HuH7 TTR inh=10;TTR act confirm=-1
c1ccc(-c2nnc(CSc3nnc(-c4cccs4)o3)o2)cc1,1,
Cc1ccc(S(=O)(=O)N2[C@@H](c3ccccc3F)C(C(=O)O)=CC[C@H]2c2cccs2)cc1,13*,HuH7 TTR inh=-1;TTR act confirm=2
CCOC(=O)Cc1c(C)nc2c(-c3ccc(Cl)cc3)c(C)nn2c1C,0,
CCN1C[C@@H]2[C@@H]3C(=O)N(Cc4ccccc4)C(=O)[C@@H]3[C@](C)(C(=O)OC)N2C1=NC1CCCCC1,25*,HuH7 TTR inh=-2;TTR act confirm=0
Cc1ccc(NC(=O)N2CCCC2C(=O)NCc2ccc3c(c2)OCO3)cc1 (configuration not stated),0,
Nc1nc(SCCN2C(=O)c3ccccc3C2=O)n[nH]1,0,
CCN(CC)C(=O)C1=C(C)N(CCC2=CCCCC2)C(=O)C(CC(=O)NCCc2ccccn2)C1 (configuration not stated),24*,HuH7 TTR inh=-9;TTR act confirm=-1
Cc1[nH]c2ccccc2c1C(=O)CN1CCCC1,0,
CCOC(=O)C(=O)Nc1ccccc1C(=O)OCC,4,
O=C(O)c1cccc(C(=O)c2cccc3ccccc23)c1,-1,
O=C(COC(=O)c1cc2ccccc2cc1O)Nc1cccnc1Cl,-1,
CN(CCc1ccccc1)C(=O)c1cccc(NC(=O)Cc2cccc(NC(=O)C3CCCN(C(=O)C4CCCCC4)C3)c2)c1 (configuration not stated),2,
Cc1ccc(NC(=O)c2cc(S(=O)(=O)N3CCCCC3)c[nH]2)cc1Cl,-1,
O=C(/C(=N/N=C/c1ccc(O)c(O)c1O)c1ccccc1)c1ccccc1,-2,
COC(=O)c1ccc(NC(=O)CSc2nnc(C)n2-c2ccccc2)cc1,0,
Cn1ncc2c(NCCO)nc(Cl)nc21,4,
COc1cc(O)oc1C=Nc1ccc(Oc2ccccc2)cc1,0,
COc1ccc2cc(C(=O)N3CCCCCC3)sc(=O)c2c1OC,5,
SMILES,TTR transcr act,others
CCOC(=O)C1C(=O)CC(C)(O)C(C(=O)OCC)C1c1ccc(SC)cc1 (configuration not stated),-2,
Cc1ccc(CNc2cc(C(=O)O)ccc2Cl)s1,2,
CN1CCN(C(=O)c2ccc(CN3CCOCC3)cc2)CC1,3,
Cc1ccc(S(=O)(=O)NNC(=O)c2sc(NS(=O)(=O)c3ccccc3)nc2C)cc1,0,
Cc1ccc(CSCCNC(=O)CN2C(=O)c3ccccc3S2(=O)=O)cc1,9.9*,HuH7 TTR inh=-8;TTR act confirm=-1
Cc1ccc(/C=C/C2=NN(Cc3ccc(Cl)c(Cl)c3)C(=O)CC2)cc1,13*,HuH7 TTR inh=7;TTR act confirm=0
N#Cc1cc(-c2ccccc2)nc(Oc2ccccc2)n1,-1,
CN1C(=O)[C@H]2[C@@H](c3ccccc3)N[C@]3(CCCN(Cc4ccco4)C3=O)[C@H]2C1=O,10*,HuH7 TTR inh=-7;TTR act confirm=1
CC/C(=N\NC(=O)Cc1ccc(Br)cc1)c1cccs1,42*,HuH7 TTR inh=-29;TTR act confirm=0
O=C(Cc1ncon1)Nc1ccc(F)c(F)c1F,0,
Cc1cc(-c2ccccc2)nc(-c2ccccc2)c1C,19*,HuH7 TTR inh=-20;TTR act confirm=0
C/C(=N/NC(=O)Cc1cccn1C)c1ccccc1,0,
CCN(CC)S(=O)(=O)c1ccc2c(c1)nc(SC(C)C(=O)NCC1CCCO1)n2CC (configuration not stated),2,
CCCc1cc(=O)oc2cc(OCC(=O)NC(Cc3c[nH]c4ccc(O)cc34)C(=O)O)c(Cl)cc12 (configuration not stated),-2,
C/C(=N\NC(=O)c1c[nH]c2ccccc12)c1ccco1,2,
CCN(CC)S(=O)(=O)c1ccc(C)c(NC(=O)Cn2cnc3cc([N+](=O)[O-])ccc3c2=O)c1,-1,
Cc1cc(NC(=O)CCCn2nc([N+](=O)[O-])cc2C)no1,2,
CC(C)c1ccccc1NC(=O)C1CN(S(=O)(=O)c2ccccc2)CCN1S(=O)(=O)c1ccccc1 (configuration not stated),-2,
CCC1([N+](=O)[O-])COC(C=Cc2ccccc2)OC1 (configuration not stated),-1,
